Results filed as inconclusive are left out. Entries that show only a call come without a potency. A number with no mark means an inactive call. Activity calls are given as the source filed them. Unless noted, calls follow the shape of the dose curve; as a rule, active = well fitted cell-killing curve with a large enough effect in the repeat runs; inconclusive = weak or mixed curves, or effect the other way; inactive = no such curve, though single readings can be large or run the other way.

One experiment in a line: qHTS assay for small molecule activators of the heat shock response signaling pathway - cell viability counter screen (AID 743209). Also: nearly all actives have a fitted effect of over 50% in size. Also: potency is read from the fitted curve at half-maximal effect. The note with it: HSE-bla HeLa viability, CellTiter-Glo luminescence, 5 h; series mostly up to 62.6 µM. The procedure, abridged: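 To flag cytotoxic compounds, HSE-bla HeLa cells plated at 1500 cells/well were dosed for 5 h at 37 C, followed by the reporter FRET read and then CellTiter-Glo, with luminescence recorded 30 min after reagent addition.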
As to `O=C(Nc1ccc([N+](=O)[O-])cc1)Nc1ccc([N+](=O)[O-])cc1`, the Potency entry was “inactive”.

For the molecule `C=CC(C)=CCC=C(C)C`, the Potency result was “inactive”.

Regarding `CCOC(=O)/C=C/C(=O)O`, the Potency result was “inactive”.

Turning to `CNC(=O)N(c1ccccc1)c1ccccc1`, the Potency result is “inactive”.

In the case of `CC(Cl)C(Cl)Cl` (stereo not drawn), the Potency result was “inactive”.

As for `CC(C)c1nnc2ccc(-c3ocnc3-c3cc(F)ccc3F)cn12`, the Potency entry was “inactive”.

Consider `CCOC(=O)[C@@H](C)Oc1ccc(Oc2nc3ccc(Cl)cc3o2)cc1`, for which the Potency entry is “inactive”.

As for `CCCCCCCCCCCCCCC[C@H](O)[C@@H](N)CO`, the Potency entry was “inactive”.

Consider `CC(=O)Oc1ccc2c(c1)CC[C@@H]1[C@@H]2CC[C@]2(C)[C@@H](O)CC[C@@H]12`, for which the Potency result was “inactive”.

In the case of `CC1CC(O)CC(C)(C)C1` (stereo not drawn), the Potency result was “inactive”.

For the molecule `COc1ccc(C(=O)c2cccc(O)c2)c(OC)c1`, the Potency entry was “inactive”.

On to `Cc1nc2ccccc2s1`, for which the Potency result was “inactive”.

For the molecule `CN(C)C(=O)Nc1ccc(Oc2ccc(Cl)cc2)cc1`, the Potency result was “inactive”.

For `C[Si](NC1CCCCC1)(NC1CCCCC1)NC1CCCCC1`, the Potency entry was “inactive”.

In the case of `CCCCCCCC/C=C\CCCCCCCC(=O)OC(CO)CO`, the Potency is 43.6 µM (active).

In the case of `Cc1oncc1C(=O)Nc1ccc(C(F)(F)F)cc1`, the Potency entry was “inactive”.

In the case of `CSc1ccc(Oc2ccc(S(N)(=O)=O)cc2CN(C)C)cc1C`, the Potency entry is “inactive”.

Regarding `Cc1nc2ccccn2c(=O)c1CCN1CCC(C(=O)c2ccc(F)cc2)CC1`, the Potency result was “inactive”.

Consider `CN1CCN(c2c(F)cc3c(=O)c(C(=O)O)cn4c3c2OCN4C)CC1`, for which the Potency result was “inactive”.

Regarding `[O]=[Bi]`, the activity change, negative = cytotoxicity was 0.948% [at 5.95 µM].

Take `CCC(C(=O)OCCOCCN(CC)CC)c1ccccc1` (stereo not drawn): the Potency result was “inactive”.

As for `CC(N)CN` (stereo not drawn), the Potency result is “inactive”.

As to `CCOC(=O)c1ccccc1C`, the Potency entry was “inactive”.

Consider `Nc1nccs1`, for which the Potency result was “inactive”.

Regarding `CC[C@@H]([C@H](C)O)n1ncn(-c2ccc(N3CCN(c4ccc(OC[C@@H]5CO[C@@](Cn6cncn6)(c6ccc(F)cc6F)C5)cc4)CC3)cc2)c1=O`, the Potency entry was “inactive”.

Consider `CC(C)CCCC(=O)O`, for which the Potency entry is “inactive”.

`CN(C(=O)C(Cl)Cl)c1ccc(OC(=O)c2ccco2)cc1`: the Potency result was “inactive”.

On to `CN1C(=O)CC(C)(c2ccccc2)C1=O` (stereo not drawn), for which the Potency entry is “inactive”.

In the case of `N#C[C@@H]1C[C@@H]2C[C@@H]2N1C(=O)[C@@H](N)C12CC3CC(CC(O)(C3)C1)C2`, the Potency result was “inactive”.

Consider `Cc1occc1C(=O)Nc1ccc(C(=O)N2CCC(F)(F)/C(=C\C(=O)N3CCC(N4CCCCC4)CC3)c3ccccc32)cc1`, for which the Potency result is “inactive”.

Consider `CCc1nn(CCCN2CCN(c3cccc(Cl)c3)CC2)c(=O)n1CCOc1ccccc1`, for which the Potency entry was “inactive”.

With `OCC1CC=CCC1` (stereo not drawn), the Potency result was “inactive”.

`O=C(c1ccc(O)cc1)c1ccc(Cl)cc1`: the Potency entry is “inactive”.

In the case of `CO/N=C1\CN(c2nc3c(cc2F)c(=O)c(C(=O)O)cn3C2CC2)CC1CN` (stereo not drawn), the Potency entry was “inactive”.

`CCCCC(CC)C(=O)OCCOCCOCCOCCOC(=O)C(CC)CCCC` (stereo not drawn): the Potency entry was “inactive”.

Regarding `CC(=O)OCC(=O)[C@H]1CC[C@H]2[C@@H]3CCC4=CC(=O)CC[C@]4(C)[C@H]3CC[C@]12C`, the Potency entry is “inactive”.

A further experiment is described as follows: qHTS assay for small molecule activators of the heat shock response signaling pathway (AID 743210; active = well fitted activation curve with a large enough effect in the signal ratio in the repeat runs, with a control signal flat, not every such curve was filed as active; the % refers to the signal ratio). The following applies: HeLa HSE-bla reporter, beta-lactamase ratio, 5 h; series mostly up to 62.6 µM. The procedure, abridged:
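Heat shock element–beta-lactamase HeLa reporter cells; qHTS with compounds for 5 h at 37 C; detection by FRET substrate fluorescence after 2.5 h at RT.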
For the molecule `O=C(Nc1ccc([N+](=O)[O-])cc1)Nc1ccc([N+](=O)[O-])cc1`, the Potency result was “inactive”.

On to `CCOC(=O)/C=C/C(=O)O`, for which the Potency entry was “inactive”.

Consider `CNC(=O)N(c1ccccc1)c1ccccc1`, for which the Potency result is “inactive”.

Turning to `CC(Cl)C(Cl)Cl` (stereo not drawn), the Potency result is “inactive”.

For the molecule `CC(C)c1nnc2ccc(-c3ocnc3-c3cc(F)ccc3F)cn12`, the Potency result is “inactive”.

As to `CCOC(=O)[C@@H](C)Oc1ccc(Oc2nc3ccc(Cl)cc3o2)cc1`, the Potency result was “inactive”.

With `CCCCCCCCCCCCCCC[C@H](O)[C@@H](N)CO`, the Potency result is “inactive”.

Consider `CC(=O)Oc1ccc2c(c1)CC[C@@H]1[C@@H]2CC[C@]2(C)[C@@H](O)CC[C@@H]12`, for which the Potency entry was “inactive”.

With `COc1ccc(C(=O)c2cccc(O)c2)c(OC)c1`, the Potency entry is “inactive”.

In the case of `CO[Si](C)(OC)OC`, the Potency result is “inactive”.

For the molecule `CN(C)C(=O)Nc1ccc(Oc2ccc(Cl)cc2)cc1`, the Potency result is “inactive”.

`C[Si](NC1CCCCC1)(NC1CCCCC1)NC1CCCCC1`: the Potency entry is “inactive”.

As to `Cc1oncc1C(=O)Nc1ccc(C(F)(F)F)cc1`, the Potency result is “inactive”.

Consider `CSc1ccc(Oc2ccc(S(N)(=O)=O)cc2CN(C)C)cc1C`, for which the Potency entry is “inactive”.

For the molecule `Cc1nc2ccccn2c(=O)c1CCN1CCC(C(=O)c2ccc(F)cc2)CC1`, the Potency result was “inactive”.

As for `CCC(C(=O)OCCOCCN(CC)CC)c1ccccc1` (stereo not drawn), the Potency result is “inactive”.

For the molecule `CCOC(=O)c1ccccc1C`, the Potency result was “inactive”.

In the case of `CC[C@@H]([C@H](C)O)n1ncn(-c2ccc(N3CCN(c4ccc(OC[C@@H]5CO[C@@](Cn6cncn6)(c6ccc(F)cc6F)C5)cc4)CC3)cc2)c1=O`, the Potency entry was “inactive”.

With `CC(C)CCCC(=O)O`, the Potency entry is “inactive”.

Turning to `CN(C(=O)C(Cl)Cl)c1ccc(OC(=O)c2ccco2)cc1`, the Potency entry is “inactive”.

Turning to `N#C[C@@H]1C[C@@H]2C[C@@H]2N1C(=O)[C@@H](N)C12CC3CC(CC(O)(C3)C1)C2`, the Potency entry was “inactive”.

In the case of `CCc1nn(CCCN2CCN(c3cccc(Cl)c3)CC2)c(=O)n1CCOc1ccccc1`, the Potency entry was “inactive”.

Turning to `OCC1CC=CCC1` (stereo not drawn), the Potency result is “inactive”.

Regarding `O=C(c1ccc(O)cc1)c1ccc(Cl)cc1`, the Potency result was “inactive”.

`CO/N=C1\CN(c2nc3c(cc2F)c(=O)c(C(=O)O)cn3C2CC2)CC1CN` (stereo not drawn): the Potency result is “inactive”.

For `CCCCC(CC)C(=O)OCCOCCOCCOCCOC(=O)C(CC)CCCC` (stereo not drawn), the Potency result was “inactive”.

For the molecule `CC(=O)OCC(=O)[C@H]1CC[C@H]2[C@@H]3CCC4=CC(=O)CC[C@]4(C)[C@H]3CC[C@]12C`, the Potency entry was “inactive”.

Values taken from PubChem BioAssay (Tox21).
